The whole screen tested about 5,500 compounds, of which about 2,000 (36%) were called active. Not shown: some 18% with an inconclusive outcome. No stated cut-off is given here; in the data, active means normalized growth mostly below about 0.91 (no sharp cut-off); inconclusive means no clear call, values can overlap the other calls; inactive means mostly above about 0.92. The list shows a part of the results.
Assay: chemical genetic growth profiling, strain panel (AID 1159580);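 further: tested at 20 µM; growth read once vehicle control cultures reached saturation at 30 °C; 1 = growth at the plate median or of vehicle wells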
Settings: growth OD

Measured: normalized growth

N#Cc1ccc2c(c1)N(CCCN1CCC(O)CC1)c1ccccc1S2
inactive: S. cerevisiae deletion strains, locus YJR075W, strain HOC1, stronger effect = lower value 1.03 | S. cerevisiae deletion strains, locus YKL009W, strain mrt4, stronger effect = lower value 1.01 | S. cerevisiae deletion strains, locus YKL068W, stronger effect = lower value 1.01 | S. cerevisiae deletion strains, locus YKL085W, strain MDH1 (second series), stronger effect = lower value 1.04 | S. cerevisiae deletion strains, locus YKL085W, strain MDH1, stronger effect = lower value 1.04 | S. cerevisiae deletion strains, locus YKL160W, strain elf1, stronger effect = lower value 0.998 | S. cerevisiae deletion strains, locus YKL190W, strain CNB1, stronger effect = lower value 1.01 | S. cerevisiae deletion strains, locus YKR001C, strain vps1, stronger effect = lower value 1.02 | S. cerevisiae deletion strains, locus YKR026C, strain gcn3, stronger effect = lower value 0.995 | S. cerevisiae deletion strains, locus YKR091W, strain srl3, stronger effect = lower value 0.995 | S. cerevisiae deletion strains, locus YLL001W, strain dnm1, stronger effect = lower value 0.996 | S. cerevisiae deletion strains, locus YLL026W, stronger effect = lower value 0.987 | S. cerevisiae deletion strains, locus YLL041C, strain sdh2, stronger effect = lower value 0.996 | S. cerevisiae deletion strains, locus YLR027C, strain aat2, stronger effect = lower value 0.992 | S. cerevisiae deletion strains, locus YLR039C, strain RIC1, stronger effect = lower value 1.08 | S. cerevisiae deletion strains, locus YLR058C, strain SHM2, stronger effect = lower value 1.01 | S. cerevisiae deletion strains, locus YLR102C, strain apc9, stronger effect = lower value 1.02 | S. cerevisiae deletion strains, locus YLR113W, strain HOG1, stronger effect = lower value 1.05 | S. cerevisiae deletion strains, locus YLR221C, strain rsa3, stronger effect = lower value 0.995 | S. cerevisiae deletion strains, locus YLR258W, strain gsy2, stronger effect = lower value 0.977 | S. cerevisiae deletion strains, locus YLR262C, strain YPT6 (second series), stronger effect = lower value 1.02 | S. cerevisiae deletion strains, locus YLR262C, strain YPT6, stronger effect = lower value 1.07 | S. cerevisiae deletion strains, locus YLR268W, strain sec22, stronger effect = lower value 1.01 | S. cerevisiae deletion strains, locus YLR320W, strain mms22, stronger effect = lower value 0.959 | S. cerevisiae deletion strains, locus YLR330W, strain CHS5, stronger effect = lower value 1 | S. cerevisiae deletion strains, locus YLR342W, strain FKS1 (second series), stronger effect = lower value 0.989 | S. cerevisiae deletion strains, locus YLR342W, strain FKS1, stronger effect = lower value 0.992 | S. cerevisiae deletion strains, locus YLR357W, strain rsc2, stronger effect = lower value 0.969 | S. cerevisiae deletion strains, locus YLR370C, strain arc18, stronger effect = lower value 0.994 | S. cerevisiae deletion strains, locus YLR371W, strain rom2, stronger effect = lower value 1.02 | S. cerevisiae deletion strains, locus YLR384C, strain iki3, stronger effect = lower value 0.986 | S. cerevisiae deletion strains, locus YLR418C, strain cdc73, stronger effect = lower value 1 | S. cerevisiae deletion strains, locus YML016C, strain PPZ1, stronger effect = lower value 1.01 | S. cerevisiae deletion strains, locus YML032C, strain rad52, stronger effect = lower value 1.01 | S. cerevisiae deletion strains, locus YML120C, strain ndi1, stronger effect = lower value 0.994 | S. cerevisiae deletion strains, locus YML124C, strain tub3, stronger effect = lower value 1.02 | S. cerevisiae deletion strains, locus YMR058W, strain fet3, stronger effect = lower value 0.999 | S. cerevisiae deletion strains, locus YMR078C, strain ctf18, stronger effect = lower value 1.02 | S. cerevisiae deletion strains, locus YMR125W, strain sto1, stronger effect = lower value 0.966 | S. cerevisiae deletion strains, locus YMR129W, stronger effect = lower value 0.997 | S. cerevisiae deletion strains, locus YMR205C, strain PFK2, stronger effect = lower value 0.935 | S. cerevisiae deletion strains, locus YMR223W, strain ubp8, stronger effect = lower value 1.01 | S. cerevisiae deletion strains, locus YMR231W, strain pep5, stronger effect = lower value 1 | S. cerevisiae deletion strains, locus YMR263W, strain SAP30, stronger effect = lower value 1.02 | S. cerevisiae deletion strains, locus YMR307W, strain GAS1, stronger effect = lower value 1.04 | S. cerevisiae deletion strains, locus YNL067W, strain RPL9B, stronger effect = lower value 1.01 | S. cerevisiae deletion strains, locus YNL071W, strain lat1, stronger effect = lower value 0.96 | S. cerevisiae deletion strains, locus YNL128W, strain TEP1, stronger effect = lower value 1.01 | S. cerevisiae deletion strains, locus YNL153C, strain GIM3, stronger effect = lower value 1 | S. cerevisiae deletion strains, locus YNL183C, strain NPR1, stronger effect = lower value 0.983 | S. cerevisiae deletion strains, locus YNL209W, strain ssb2, stronger effect = lower value 0.993 | S. cerevisiae deletion strains, locus YNL233W, strain BNI4, stronger effect = lower value 0.998 | S. cerevisiae deletion strains, locus YNL248C, strain rpa49, stronger effect = lower value 0.997 | S. cerevisiae deletion strains, locus YNL250W, strain rad50, stronger effect = lower value 1.04 | S. cerevisiae deletion strains, locus YNL271C, strain bni1, stronger effect = lower value 1.03 | S. cerevisiae deletion strains, locus YNL298W, strain CLA4, stronger effect = lower value 1.02 | S. cerevisiae deletion strains, locus YNL307C, strain MCK1, stronger effect = lower value 1 | S. cerevisiae deletion strains, locus YNL322C, strain KRE1 (second series), stronger effect = lower value 0.995 | S. cerevisiae deletion strains, locus YNL322C, strain KRE1, stronger effect = lower value 1.01 | S. cerevisiae deletion strains, locus YNR049C, strain mso1, stronger effect = lower value 0.991 | S. cerevisiae deletion strains, locus YNR052C, strain pop2, stronger effect = lower value 1.02 | S. cerevisiae deletion strains, locus YOL006C, strain TOP1, stronger effect = lower value 1.01 | S. cerevisiae deletion strains, locus YOL012C, strain htz1 0.994 | S. cerevisiae deletion strains, locus YOL147C, strain pex11, stronger effect = lower value 1.02 | S. cerevisiae deletion strains, locus YOR001W, strain rrp6, stronger effect = lower value 0.981 | S. cerevisiae deletion strains, locus YOR061W, strain CKA2, stronger effect = lower value 1.01 | S. cerevisiae deletion strains, locus YOR069W, strain VPS5, stronger effect = lower value 1.01 | S. cerevisiae deletion strains, locus YOR070C, strain gyp1, stronger effect = lower value 1.04 | S. cerevisiae deletion strains, locus YOR080W, strain dia2, stronger effect = lower value 0.987 | S. cerevisiae deletion strains, locus YOR083W, strain WHI5, stronger effect = lower value 1 | S. cerevisiae deletion strains, locus YOR106W, strain vam3, stronger effect = lower value 1 | S. cerevisiae deletion strains, locus YOR136W, strain idh2, stronger effect = lower value 1.03 | S. cerevisiae deletion strains, locus YOR144C, strain elg1, stronger effect = lower value 1.02 | S. cerevisiae deletion strains, locus YOR184W, strain ser1, stronger effect = lower value 1.03 | S. cerevisiae deletion strains, locus YOR231W, strain MKK1, stronger effect = lower value 1.08 | S. cerevisiae deletion strains, locus YOR265W, strain rbl2, stronger effect = lower value 0.98 | S. cerevisiae deletion strains, locus YOR270C, strain vph1, stronger effect = lower value 1.02 | S. cerevisiae deletion strains, locus YOR290C, strain snf2, stronger effect = lower value 0.973 | S. cerevisiae deletion strains, locus YOR316C, strain cot1, stronger effect = lower value 1.01 | S. cerevisiae deletion strains, locus YPL051W, strain arl3, stronger effect = lower value 1 | S. cerevisiae deletion strains, locus YPL055C, strain LGE1, stronger effect = lower value 1.02 | S. cerevisiae deletion strains, locus YPL078C, strain atp4, stronger effect = lower value 1 | S. cerevisiae deletion strains, locus YPL106C, strain sse1, stronger effect = lower value 0.963 | S. cerevisiae deletion strains, locus YPL240C, strain hsp82, stronger effect = lower value 1.01 | S. cerevisiae deletion strains, locus YPL241C, strain CIN2, stronger effect = lower value 1 | S. cerevisiae deletion strains, locus YPL256C, strain CLN2, stronger effect = lower value 1.07 | S. cerevisiae deletion strains, locus YPR119W, strain clb2, stronger effect = lower value 1.02 | S. cerevisiae deletion strains, locus YPR141C, strain kar3, stronger effect = lower value 1.02 | S. cerevisiae deletion strains, locus YPR163C, strain tif3, stronger effect = lower value 1.03 | S. cerevisiae deletion strains, locus YPR167C, strain met16, stronger effect = lower value 1.02 | S. cerevisiae deletion strains, strain wtn01, stronger effect = lower value 1.01 | S. cerevisiae strains, strain wild type, stronger effect = lower value 1.01
